Screens from PubChem BioAssay.
IL-1B inflam inh = inflammasome signaling inhibition, IL-1 beta readout | THP-1 LPS/ATP IL-1B secretion, AlphaLISA, 16 h; active compounds read low | 360,000 tested, 4.7% active | activity change, % at 57.5 µM; in the data active = activity change below about -50%; inconclusive = mostly about -30% to -49%
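THP-1 cells pretreated 1 hr with compounds (up to 57.5 uM final), then stimulated with LPS (250 ng/mL final) plus ATP (1.25 mM final); secreted IL-1B measured by AlphaLISA after 16 hr, decreased signal indicating inhibition.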
HT1080 IDH1KD tx = toxicity to HT-1080 IDH1 knockdown cells (counter line) | 360,000 tested, 2% active | HT-1080 IDH1 knockdown viability, ATP luminescence, 48 h | AID 686971 | Potency, µM (top dose mostly 46.1 µM), hits mostly cytotoxic
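HT-1080-IDH1KD cells (IDH1 knocked down), 750/well in RPMI with 5% FBS, treated with compound 48 h at 37 degrees C. Viability by CellTiter-Glo luminescence, normalised to DMSO and no-cell wells; concentration-response curves classed.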
HT1080NT lethal = kills 2HG-producing HT-1080-NT fibrosarcoma cells; HT-1080-NT fibrosarcoma viability, CellTiter-Glo ATP luminescence, 48 h; Potency, µM (doses to about 46.1 µM), hits mostly cytotoxic; 360,000 tested, 1.6% active; AID 686970;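 note: NT is the 2HG producing partner of a matched IDH1 knockdown line; nearly all actives have a fitted effect of over 55% in size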
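Read-out is CellTiter-Glo luminescence after 10 minutes at room temperature, following 48 hours' compound treatment of HT-1080-NT cells (750 cells/well, RPMI, 5% FBS, 37 degrees C).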
TDP1 cell noCPT = qHTS for Inhibitors of human tyrosyl-DNA phosphodiesterase 1 (TDP1): qHTS in cells in absence of CPT. DT40 Tdp1-/- hTDP1 cells, no CPT, ATP luminescence, 48 h. Potency, µM (titrated, usually from 46.2 µM), usual class: inhibitors. 420,000 tested, 15% active. AID 686978, 2013; note: nearly all actives have a fitted effect of over 55% in size
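Chicken DT40 Tdp1-/- cells complemented with human TDP1, screened without camptothecin (DMSO vehicle only), 400 cells/well. Compounds pin-transferred, cells incubated at 37 °C for at least 48 hr. Growth read as ATP-dependent luminescence (CellTiter-Glo, 30 min at RT).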
TDP1 cell CPT = growth inhibition of DT40 Tdp1-/-;hTDP1 cells with camptothecin (screen for TDP1 inhibitors); 420,000 tested, 12% active; AID 686979; chicken DT40 Tdp1-/-;hTDP1 cells + 20 nM CPT, ATP luminescence, 48 h; Potency, µM (top dose mostly 46.2 µM), actives largely listed as inhibitors; note: nearly all actives have a fitted effect of over 55% in size
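Chicken DT40 Tdp1-/- cells stably complemented with human TDP1 were seeded at 400 cells/well in medium containing 20 nM camptothecin, exposed to pin-transferred compounds, and grown at 37 °C for at least 48 hr. Viability was read as ATP luminescence.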
A number is an active result; n = inactive; u = inconclusive; x = no result given; [ ] = another dose, or the depositor's remark. In the library only some 19% were active in any assay of this set; here they are far more common. Unless noted, calls come from the whole dose curve; as a rule, active = well fitted curve in the direction sought with a large enough effect; inconclusive = small, poorly fitted or top-dose-only effect, or another doubt; inactive = no such curve, though single readings can be large; an effect the other way counts as inactive or inconclusive.

SMILES	IL-1B inflam inh	HT1080 IDH1KD tx	HT1080NT lethal	TDP1 cell noCPT	TDP1 cell CPT
CC(C)[C@H](NC(=O)c1ccc(C(C)(C)C)cc1)C(=O)N1CCN(Cc2ccc3c(c2)OCO3)CC1	-72	18µM	u	3.7µM	3.7µM
COc1cc(/C=C(/C(=O)O)c2ccc(-c3ccccc3)cc2)cc(OC)c1OC	n	9.2µM	u	u	u
C[C@@H](O)[C@H]1C(=O)N2C(C(=O)O)=C([C@H]3CCCO3)S[C@H]12	x	x	x	n	n
CCn1c2ccccc2c2cc(NC(=O)N3CCOCC3)ccc21	n	n	n	u	n
COCCNc1nc(NCCN2CCNC2=O)c2sccc2n1	-71.1	n	n	n	n
COc1ccc(C(=O)c2oc3ccccc3c2NC(=O)COc2ccccc2)cc1	x	x	x	u	n
C#CCn1c(=O)cc(C)c2ccccc21	n	n	n	n	n
Cn1cc([N+](=O)[O-])c(C(=O)Nc2cc(Oc3ccccc3)cc([N+](=O)[O-])c2)n1	n	6.5µM	18µM	n	n
CCNC(=S)Nc1ccc2c(c1)c(=O)n(C)n2Cc1cccc(C(F)(F)F)c1	n	n	n	23µM	u
Clc1ccc2c(NCc3ccccn3)ccnc2c1	n	n	n	n	u
CC1=C(C(=O)N(C)C)CC(CC(=O)NCC2CCCCC2)C(=O)N1Cc1ccc(C(C)(C)C)cc1 (centres undefined)	n	n	n	16.4µM	u
CC(=O)Nc1ccc(S(=O)(=O)N2CCNC(=O)C2)cc1	n	n	n	n	n
Cn1c(=O)c2cc(C(=O)N3CCN(c4cccc(C(F)(F)F)c4)CC3)sc2c2ccccc21	x	x	x	3.7µM	u
O=C(COc1ccc([N+](=O)[O-])cc1)Nc1cc(S(=O)(=O)N2CCCCC2)ccc1N1CCCCC1	n	n	n	u	n
O=C(COc1ccccc1Cl)NNC(=O)c1ccc2nc[nH]c2c1	n	n	n	n	n
CCOC(=O)CCC(=O)NNC(=O)c1ccc(NC(=O)c2ccccc2)cc1	n	n	n	u	18µM
c1ccc(CNc2ncnc3scc(-c4cccs4)c23)nc1	u	n	n	9.2µM	10µM
CC(C)OC(=O)/C(=C/c1ccc2c(c1)c1ccccc1n2C)NC(=O)c1ccccc1	n	n	n	10µM	u
COc1ccccc1CNC(=O)C1CCCN(S(=O)(=O)c2ccc3c(c2)C(C)(C)C(=O)N3C)C1 (centres undefined)	n	n	n	15µM	u
Cc1cc(C(=O)Nc2ccccc2-c2nc(CNC(=O)c3sc(C)nc3C)c(C)o2)c(C)o1	x	x	x	n	n[9.04 µM]
O=C1OC[C@@H]2CCCN2C(=O)[C@H](CC(=O)N(CCO)Cc2ccccc2)C/C=C\CC[C@H]1Cc1ccc(F)cc1	n	n	n	u	23µM
CC1=C(c2ccc(C)c(C)c2)S(=O)(=O)N(Cc2ccc(C(=O)Nc3cc(F)ccc3F)cc2)C1=O	x	x	x	u	n
O=C(CCC(=O)N1CCOc2ccc(Cl)cc21)NCc1ccccc1	n	n	n	n	n
O=C(COCC(=O)Nc1cccc(C(F)(F)F)c1)Nc1cccc(C(F)(F)F)c1	u	u	u	26µM	u
O=c1[nH]c(C(F)(F)C(F)(F)C(F)(F)F)no1	n	n	n	n	n
SMILES	IL-1B inflam inh	HT1080 IDH1KD tx	HT1080NT lethal	TDP1 cell noCPT	TDP1 cell CPT
CN(C)c1ccc(/C=C/c2nc3ccccc3s2)c(Cl)c1	x	x	x	14µM	u
O=C1c2ccccc2-c2n[nH]c(=O)c3ccc(N4CCCCC4)c1c23	-94.3	u	u	9.2µM	9.2µM
Cc1ccc(C2(c3ccccc3)NC(=O)N(CC(=O)N3CC(=O)Nc4ccccc43)C2=O)cc1C (centres undefined)	n	n	n[9.24 µM]	23µM	u
COC(=O)CN1C(=O)COc2ccc(S(=O)(=O)N3CCCCC3)cc21	n	n	n	n	n
Cc1ccc(C(=O)N2CCN(c3cccc(Cl)c3)CC2)cc1-n1c(C)nc2cccnc21	x	x	x	9.2µM	10µM
Cc1cc2nc(C(C)(C)C)c(CC3CCCCC3)n2c(C)c1Br	n	n	n	u	u
COc1ccc(NC(=O)C2CCCN(S(=O)(=O)c3ccc(F)cc3)C2)cc1 (centres undefined)	x	x	x	14.6µM	14.6µM
Cc1ccc(NC(=O)C2C3C=CC4(CN(Cc5cccnc5)C(=O)C24)O3)cc1 (centres undefined)	n	n	n	n	n
COc1ccc(Nc2ncnc3ccccc23)cc1	n	n	n	u	u
COc1ccccc1C(=O)NCC(c1cccnc1)N(C)C (centres undefined)	n	n	n	n	n
Cc1nc2sc(C(N)=O)c(N)c2c2c1CCCC2	-94.5	n	n	u	u
CC1CCCC(C)N1C(=O)CSc1nnc(COc2cccc3cccnc23)o1 (centres undefined)	n	n	n	u	n
COCCCn1c(SCc2nnc(-c3ccc(OC)c(OC)c3)o2)nc2ccccc2c1=O	u	u	u	23µM	u
Cc1c(C(=O)O)oc2c1C(=O)CC(C)(C)C2	n	n	n	n	n
CN(C)c1ccc(CN2CCC(C(=O)NC(c3ccc(Cl)cc3)c3cnccn3)CC2)cc1 (centres undefined)	u	u	n	16µM	21µM
CCOC(=O)c1csc(NC(=O)CCS(=O)(=O)c2ccc(Cl)cc2)n1	n	n	n	18µM	u
CC(C)(C)OC(=O)N[C@@H](Cc1ccccc1)C(=O)NCC1CCC(C(=O)O)CC1 (some centres undefined)	n	n	n	n	n
CCO[C@@H]1OC(C(N)=O)=C[C@H](c2ccccc2)[C@H]1CCCO	n	n	n	n	n
c1ccc(-c2nc3ccccc3c3nncn23)cc1	n	n	n	u	u
CCN(CC(=O)Nc1ccc(NC(C)=O)cc1)C(=O)c1cccc2ccccc12	n	n	n	n	n
CCCCCn1c(N2CCN(c3cccc(Cl)c3)CC2)nc2c1c(=O)[nH]c(=O)n2C	u	n	n	23.1µM	20.6µM
COc1ccc(OCc2cc(=O)[nH]c3ccccc23)cc1	n	n	n	n	n
CC(C)c1ccc(NC(=O)C2Cc3c(-c4ccc5c(c4)OCO5)ccnc3O2)cc1 (centres undefined)	-58	u	u	15µM	u
COCc1c(C(=O)NC2CCCC2)cnn1-c1nccc(-c2cccs2)n1	x	x	x	n	u
COc1cccc(OCCn2cc(C=O)c3ccccc32)c1	n	n	n	u	n
Cc1[nH]c(C)c(S(=O)(=O)N2CCN(c3cccc(Cl)c3)CC2)c1C(=O)N1CCCCC1	n	n	n	21µM	21µM
